We go through 27 molecules from PubChem BioAssay (EPA / NIEHS).

The structures appear in SMILES notation. Results filed as inconclusive are left out. Active and inactive are the calls of the source. The calls were made as follows, unless noted: active = hit-call score of the fitted dose curve at least 0.9, where 1 is the maximum; inconclusive = response in the unintended direction; inactive = score below 0.9.

Read-out in experiment [1]: sulfotransferase (SULT2A), SULT2A1 (gene 6822)
Briefly: CLD_SULT2A_48hr: CellzDirect (CLD) Gene Expression Assay for sulfotransferase (SULT2A) at 48 hours (AID 2283710).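 Also: hits raise SULT2A1 transcript above the 0.2% DMSO vehicle baseline.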 In short, it runs like this:
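SULT2A1 transcript measured by qNPA chemiluminescence in human primary hepatocyte cultures after 48 h, with fresh dosing solutions on two consecutive days; gain-of-signal fitting against 0.2% DMSO vehicle; cytotoxicity annotated from phase-contrast morphology.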

The nature of experiment [2]: Tanguay_ZF_120hpf_ActivityScore_legacy: (Legacy) Oregon State University Tanguay Lab 120 Hour Post-fertilization zebrafish Assay Score for Activity (AID 2283742).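 As to AC50: dechorionated Tropical 5D wild-type zebrafish embryos held singly per well; static exposure from 6 hpf until 120 hpf at 28 °C.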 In short, it runs like this: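 In this whole-embryo screen, dechorionated zebrafish were exposed from 6 hpf until 120 hpf at 28C under a 0.64% DMSO vehicle. Developmental malformations and death were recorded by brightfield microscopy as binary endpoints.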

The nature of experiment [3]: CEETOX_H295R_MTT_cell_viability: Viability Assessment in the CeeTox HT-H295R MTT Assay (AID 2283718; active = hit-call score of the fitted dose curve at least 0.9, where 1 is the maximum; inactive = score below 0.9). In short, it runs like this: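 H295R cells prestimulated 48 h with 10 uM forskolin, then exposed 48 h to test chemical (0.1% DMSO final). Viability by MTT (0.5 mg/ml, 4 h, 37 C), absorbance 570/650 nm; percent change versus DMSO, bidirectional fit.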
Experiment [4] in a line: STM_H9_OrnithineISnorm_perc: Stemina devTOX quickPredict H9 human embryonic stem cell (hESC)-based Assay for Ornithine (ORN) Metabolite Biomarker, Normalized (AID 2283712; active = hit-call score of the fitted dose curve at least 0.9, where 1 is the maximum; inactive = score below 0.9;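 also: ornithine released into spent medium during last day measured by mass spectrometry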). In short, it runs like this:
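Ornithine in spent medium from the last 24 h of a 72 h exposure, deproteinised and quantified by UPLC-HRMS against an isotope-labelled internal standard, expressed relative to 0.1% DMSO. Pluripotent H9 cells; compound refreshed every 24 h.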

A short description of experiment [5]: STM_H9_OrnCyssISnorm_ratio: Stemina devTOX quickPredict H9 human embryonic stem cell (hESC)-based Assay for Ornithine (ORN):Cystine (CYSS) Ratio (AID 2283714). In short, it runs like this:
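H9 hESC, 72h, q24h re-dose; last-day media → acetonitrile deproteinization → UPLC-HRMS. ORN:CYSS ratio from isotope-normalized EIC areas, vs 0.1% DMSO; MTX references on each plate.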

The test system of experiment [6] is Thyroperoxidase (TPO), gene 445522. As to the kind of experiment: CCTE_Simmons_GUA_TPO: CCTE's Guaiacol Assay for Thyroperoxidase (TPO) Inhibition, Simmons Lab (AID 2283750). In short, it runs like this:
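Porcine thyroid microsomes (25 ug) in 200mM potassium phosphate, preincubated 30 s at 37C with compound (8 concentrations, 5 nM–87.5 uM) and 35mM guaiacol; 1mM H2O2 starts reaction. Absorbance change at 450nm over first 80 s; loss of signal versus DMSO, three replicates.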

A short description of experiment [7]: ArunA_CellTiter_hNC: Viability Assessment in the ArunA Biomedical's Oris Neural Crest (hNC) Cell Migration Assay (AID 2283752). In short, it runs like this:
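After a 72 h chemical exposure, viability of hNC cells is read with CellTiter Aqueous One and fitted as signal loss relative to DMSO. Cells were seeded at 60,000/well on Matrigel and cultured 16 h at 37 C beforehand.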

Experiment [8] is described as follows: ArunA_CellTiter_hNP: Viability Assessment in the ArunA Biomedical's Oris Neural Crest (hNC) Cell Migration Assay (AID 2283753). Here is the method:
ArunA_CellTiter_hNP is a cell-based, single-readout assay that uses human H9-derived neuroprogenitor stem cells (hNP1).Measurements were taken 72 hours after chemical dosing in a 96-well plate.ArunA_CellTiter_hNP is an assay component measured from the ArunA_CellTiter_hNP assay. It is designed to make measurements of viability, a form of viability reporter, as detected with fluorescence intensity signals by HCS Fluorescent Imaging technology. Data from the assay component ArunA_CellTiter_hNP was analyzed at the endpoint, ArunA_CellTiter_hNP, in the positive analysis fitting direction relative to DMSO as the negative control and baseline of activity. Using a type of viability reporter, loss-of-signal activity can be used to understand the viability. To generalize the intended target to other relatable targets, this assay endpoint is annotated to the cell cycle intended target family, where the subfamily is cytotoxicity.
To assess the hNP and hNC migration and cell titer endpoints, 60,000 cells per well were plated onto Matrigel in basal growth medium with LIF and bFGF in a 96-well plate format. Plates were incubated for 16 h at 37C followed by a 72 h exposure to chemical in the test medium. For the migration endpoints, cells were seeded and incubated in presence of 'seeding stoppers' to prevent cell migration and growth into the detection zone. At the beginning of chemical exposure, stoppers were removed, and growth medium was replaced with test medium. In the case of the stopper control wells, stoppers remained in place following replacement of growth medium with test medium. […] Cell viability in the detection zone was quantitated using a Flexstation3 microplate reader (ex494 nm/em 517 nm). Corresponding cell titer endpoints were assessed for the hNP and hNC cells using the Promega CellTiter Aqueous One Solution Cell Proliferation Assay (Cat no. G3581; CellTiter 96). Finally, to gain insight into the mechanisms by which cells migrate into the detection zone, Ki-67 expression was quantified for 10 additional chemicals in the hNP and hNC systems. […]

Experiment [9] in a line: ArunA_Migration_hNP: ArunA Biomedical's Oris Neuroprogenitor (hNP) Cell Migration Assay (AID 2283754). Put shortly: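 Readout is calcein-AM fluorescence (ex494/em517) of cells migrating into the detection zone, relative to DMSO. hNP1 cells (H9-derived) grown on Matrigel behind stoppers 16 h, then stoppers pulled and chemical applied 72 h; cytochalasin D as control.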
A short description of experiment [10]: ArunA_Migration_hNC: ArunA Biomedical's Oris Neural Crest (hNC) Cell Migration Assay (AID 2283755). How it is done: ArunA_Migration_hNC is a cell-based, single-readout assay that uses human H9-derived embryonic neural crest stem cells (hNC). Measurements were taken 72 hours after chemical dosing in a 96-well plate.ArunA_Migration_hNC is an assay component measured from the ArunA_Migration_hNC assay. It is designed to make measurements of cell migration, a form of distribution reporter, as detected with fluorescence intensity signals by HCS Fluorescent Imaging technology. Data from the assay component ArunA_Migration_hNC was analyzed at the endpoint, ArunA_Migration_hNC, in the positive analysis fitting direction relative to DMSO as the negative control and baseline of activity. Using a type of distribution reporter, loss-of-signal activity can be used to understand the cell migration. To generalize the intended target to other relatable targets, this assay endpoint is annotated to the neurodevelopment intended target family, where the subfamily is migration.
To assess the hNP and hNC migration and cell titer endpoints, 60,000 cells per well were plated onto Matrigel in basal growth medium with LIF and bFGF in a 96-well plate format. Plates were incubated for 16 h at 37C followed by a 72 h exposure to chemical in the test medium. For the migration endpoints, cells were seeded and incubated in presence of 'seeding stoppers' to prevent cell migration and growth into the detection zone. At the beginning of chemical exposure, stoppers were removed, and growth medium was replaced with test medium. In the case of the stopper control wells, stoppers remained in place following replacement of growth medium with test medium. Following 72 -h exposure to the test medium, cells were stained at 37C for 30-60 min with calcein-AM. Cell viability in the detection zone was quantitated using a Flexstation3 microplate reader (ex494 nm/em 517 nm). Corresponding cell titer endpoints were assessed for the hNP and hNC cells using the Promega CellTiter Aqueous One Solution Cell Proliferation Assay (Cat no. G3581; CellTiter 96). Finally, to gain insight into the mechanisms by which cells migrate into the detection zone, Ki-67 expression was quantified for 10 additional chemicals in the hNP and hNC systems. Additionally, cytochalasin D was used as a positive control to inhibit cell migration. Supplementing the AB2 Basal Medium: 1. Decontaminate the external surfaces of all supplement vials and the medium bottle with ethanol or isopropanol. 2. Aseptically open each supplement vial and add the amount indicated below to the basal medium with a pipette. To make 100 ml of complete medium: AB2 Neural Medium 96 mL, ANS Supplement 2 mL, bFGF (50 ug/mL) 40 uL, LIF (10 ug/mL) 100 uL, L-Glutamine (200 mM) 1 mL, Penicillin (5,000 U/mL)/ Streptomycin (5,000 ug/mL) 1 mL. 3. Supplemented medium should be stored at 2-8C, protected from light. The complete medium should be given a 2 week expiration date. Dispense the complete medium into aliquots to avoid repeated heating prior to each use.Plate Coating Protocol for hNP1 Neural Progenitor Expansion: To coat dishes perform the following steps: 1. Thaw BD Matrigel at 2-8C overnight. Matrix will gel rapidly at 22C to 35C. Keep Matrigel on ice and use pre-cooled pipettes, plates and tubes when preparing. Gelled Matrigel may be re-liquified if placed at 2-8C on ice for 24 to 48 hours. 2. Handle using aseptic technique in a laminar flow hood. 3. Once BD Matrigel Matrix is thawed, swirl vial to be sure that material is evenly dispersed. 4. […]

In the case of `CCOP(=O)(OCC)Oc1cc(C)nc(C(C)C)n1`, the half-maximal activity concentration (AC50) – broadly, the concentration giving half of the maximal activity seen – in experiment [1] is 4.2 µM (active). Besides, in experiment [2], the molecule was classed as inactive.

Regarding `CCCOCC(=Nc1ccc(Cl)cc1C(F)(F)F)n1ccnc1`, the result in experiment [3] and in experiment [2] was inactive.

With `CC1(C(=O)Nc2ccc(O)c(Cl)c2Cl)CCCCC1`, the molecule was called inactive in experiment [3] and in experiment [2].

With `CC(C)=CC1C(C(=O)OCN2C(=O)C3=C(CCCC3)C2=O)C1(C)C` (stereo not given), the result in [1] and in [2] was inactive.

With `CCCOc1nn(C(=O)NS(=O)(=O)c2ccccc2C(=O)OC)c(=O)n1C`, the call in experiment [2] was inactive.

Regarding `CCc1cccc(CC)c1N(COC)C(=O)CCl`, the AC50 in experiment [2] is 27.6 µM (active).

For the molecule `CCOP(=O)(SC(C)CC)N1CCSC1=O` (stereo not given), the result in experiment [1] and in experiment [2] was inactive.

Take `CC(=NC#N)N(C)Cc1ccc(Cl)nc1`: the outcome in experiment [1] and in experiment [2] was inactive.

Regarding `CCC(=NOC/C=C/Cl)C1=C(O)CC(C2CCOCC2)CC1=O` (stereo not given), the half-maximal activity concentration (AC50) in [4] is 0.0699 µM (active). In addition, the molecule was called inactive in [2].

With `COP(=O)(OC)SCn1c(=O)oc2cc(Cl)cnc21`, the call in [1] and in [2] was inactive.

As to `O=c1ccc(=O)[nH][nH]1`, the molecule was called inactive in experiment [2].

Consider `Cc1cc(C2CC2)nc(Nc2ccccc2)n1`, for which, in [1], the molecule was called inactive. In [2], the concentration at half-maximal activity (AC50) is 62.8 µM (active).

In the case of `Nc1c(Cl)cc([N+](=O)[O-])cc1Cl`, in experiment [1], the result was inactive. The AC50 in experiment [2] was 93.6 µM (active).

For the molecule `CSC1=N[C@@](C)(c2ccccc2)C(=O)N1Nc1ccccc1`, the AC50 in [5] was 29.9 µM (active); in experiment [2], 37.6 µM (active).

For `CCOP(=S)(OCC)OC(Cl)C(Cl)(Cl)Cl` (stereo not given), the molecule was classed as inactive in experiment [2].

In the case of `CSc1nnc(C(C)(C)C)c(=O)n1N`, in experiment [4], the concentration at half-maximal activity (AC50) was 0.0961 µM (active). For the same molecule, the molecule was classed as inactive in experiment [3].

`CCOP(=S)(Oc1cnc(C(C)(C)C)nc1)OC(C)C` (stereo not given): the outcome in [2] was inactive.

Turning to `COP(=O)(NC(C)=O)SC` (stereo not given), the result in [1], in [3], in [2] and in [6] was inactive.

Turning to `Nc1nc(N)nc(NC2CC2)n1`, the call in experiment [3] and in experiment [2] was inactive.

Regarding `COP(=O)(OC)OC(Br)C(Cl)(Cl)Br` (stereo not given), the call in experiment [1] and in experiment [2] was inactive.

With `S=C1NCCN1`, the result in experiment [4], in experiment [2], in experiment [7], in experiment [8], in [9] and in experiment [10] was inactive.

Regarding `CCC(=O)Nc1ccc(Cl)c(Cl)c1`, the outcome in [3] and in experiment [2] was inactive.

On to `COP(=O)(OC)C(O)C(Cl)(Cl)Cl` (stereo not given), for which, in experiment [2], the call was inactive.

Consider `FC(F)C(F)(F)OCC(Cn1cncn1)c1ccc(Cl)cc1Cl` (stereo not given), for which the result in [4] and in [3] was inactive. Moreover, the concentration at half-maximal activity (AC50) in [2] was 0.00154 µM (active).

`CCOC(=O)CC(SP(=O)(OC)OC)C(=O)OCC` (stereo not given): the result in experiment [1], in [2] and in experiment [6] was inactive.

As to `CC[C@H](C)[C@H]1O[C@]2(C=C[C@@H]1C)C[C@@H]1C[C@@H](C/C=C(\C)[C@@H](O[C@H]3C[C@H](OC)[C@@H](O[C@H]4C[C@H](OC)[C@@H](NC)[C@H](C)O4)[C@H](C)O3)[C@@H](C)/C=C/C=C3\CO[C@@H]4[C@H](O)C(C)=C[C@@H](C(=O)O1)[C@]34O)O2`, the values for the concentration at half-maximal activity (AC50) in [1] and in [2] were 2 µM (active) and 1.49 µM (active), respectively.

In the case of `CN1COCN(Cc2cnc(Cl)s2)C1=N[N+](=O)[O-]`, the molecule was called inactive in experiment [2].
